# Experimental data as given in PubChem BioAssay.
# The source made the active and inactive calls. Unless noted, no stated cut-off is given here; in the data, active means inhibition above about 80%; inactive means the rest.
# Key:
# [1] = sensitizers of A549 cells to miR-34 induction, primary screen, imaging, A549 dox-inducible miR-34, nuclei and caspase counts (AID 1347080;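 active means compounds whose cell count with miR-34 switched on is under 0.7 times the count with it off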); settings: A549 miR-34 inducible, Hoechst nuclei count, 48 h
# [2] = survival rescue of mitochondrial mutant cells in low glucose, primary screen, MELAS cybrids, Rieske KO mouse fibroblasts, CellTiter-Glo (AID 1508586;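 active means mean z-score across replicates of 1.96 or higher in either the MELAS or the Rieske mutant cell line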;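 further: z relative to plate mean and SD of compound and empty wells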)
# [3] = LFS_MB_P medulloblastoma growth inhibition, cell-based, chromothripsis tumors, cisplatin or BGB combos (AID 1671449); settings: LFS_MB_P medulloblastoma cells;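 further: cells exposed for 96 hours; 0% = vehicle DMSO and 100% = killing by high DMSO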
# [4] = HDN33 neuroblastoma growth inhibition, cell-based, chromothripsis tumors, cisplatin or BGB combos (AID 1671450); settings: HDN33 neuroblastoma cells, stronger effect = higher value;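 further: cells exposed to compound for four days; 0% = vehicle DMSO and 100% = cell killing by high DMSO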
# [5] = ICB984 medulloblastoma cell growth inhibition, synergistic combos for chromothripsis tumors, cisplatin or BGB combos (AID 1671451; call rule not given here;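 further: cells exposed for 96 hours before readout; 0% = vehicle DMSO and 100% = killing by high DMSO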); settings: ICB984 medulloblastoma cells, drug combinations, stronger effect = higher value
# [6] = LFS_MB_1R medulloblastoma cell growth inhibition, synergistic combos for chromothripsis tumors, cisplatin or BGB combos (AID 1671452); settings: LFS_MB_1R medulloblastoma cells, stronger effect = higher value;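 further: cells exposed for 96 hours before readout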
# [7] = HTB85 osteosarcoma cell growth inhibition, synergistic combos for chromothripsis tumors, BGB or cisplatin IC20 combos (AID 1671453); settings: HTB85 osteosarcoma cells, drug combinations, stronger effect = higher value;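 further: cells exposed for 96 hours before readout; 0% = vehicle DMSO and 100% = high DMSO killing control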
# [8] = CRL2098 osteosarcoma cell growth inhibition, synergistic combos for chromothripsis tumors, BGB or cisplatin IC20 combos (AID 1671454); settings: CRL2098 osteosarcoma cells, drug combinations, stronger effect = higher value;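 further: cells exposed for 96 h before readout; 0% = vehicle DMSO and 100% = killing by high DMSO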
# [9] = HD-MB03 medulloblastoma cell growth inhibition, synergistic combos for chromothripsis tumors, BGB or cisplatin IC20 combos (AID 1671455; in the data active means inhibition above about 83%;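 further: 0% = vehicle DMSO and 100% = high DMSO as cytotoxic control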); settings: HD-MB03 medulloblastoma cells, stronger effect = higher value
# [10] = UWB1.289 ovarian carcinoma cell growth inhibition, synergistic combos for chromothripsis tumors, BGB or cisplatin combos (AID 1671456); settings: UWB1.289 ovarian carcinoma cells, stronger effect = higher value;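 further: cells exposed to compound for four days; 0% = vehicle DMSO and 100% = killing by high DMSO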
# [11] = LFS_MB_2R medulloblastoma cell growth inhibition, synergistic combos for chromothripsis tumors, cisplatin combos (AID 1671457); settings: LFS_MB_2R medulloblastoma cells, stronger effect = higher value;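 further: cells exposed to compound for four days before readout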
# [12] = MDA-MB-436 breast carcinoma cell growth inhibition, synergistic combos for chromothripsis tumors, BGB or cisplatin combos (AID 1671458; call rule not given here;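 further: cells exposed for 96 hours; 0% = vehicle DMSO and 100% = killing by high DMSO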); settings: MDA-MB-436 breast carcinoma growth inhibition, drug combinations, stronger effect = higher value
# [13] = UWB1.289_BRCA1 ovarian cancer growth, cell-based, BGB or cisplatin combinations (AID 1671459); settings: UWB1.289 BRCA1 ovarian carcinoma, drug combinations, stronger effect = higher value
# [14] = human astrocyte viability loss, single and combined drugs, cytotoxicity control for chromothriptic childhood tumor combination screen, cell-based, BGB or cisplatin IC20 combos (AID 1671460); settings: Human astrocytes, drug combinations, stronger effect = higher value;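 further: cells exposed to compounds for 96 hours before viability readout; 0% = vehicle and 100% = killing control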
# [15] = growth inhibition of BT084 medulloblastoma cells, cell-based, ICGC_MB145, cisplatin and BGB IC40 combos (AID 1671461); settings: drug combinations, stronger effect = higher value;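 further: cells exposed to drugs for 96 hours; 0% = vehicle DMSO and 100% = high DMSO full killing control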
# [16] = growth inhibition of RCMB18 medulloblastoma cells, cell-based, cisplatin and BGB IC40 combos (AID 1671462); settings: stronger effect = higher value;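 further: cells exposed to compound for four days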
# [17] = growth inhibition of CRL1545 osteosarcoma cells, cell-based, cisplatin and BGB IC20 combos (AID 1671464); settings: stronger effect = higher value;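 further: cells exposed to compound for 96 hours before readout; 0% = vehicle DMSO and 100% = high DMSO killing control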
# [18] = hESC survival regulators, cell-based (AID 493140; call rule not given here;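 further: cells exposed to compounds for four days before counting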); settings: human embryonic stem cell survival screen; stronger effect = higher value
# [19] = liver-stage malaria parasite growth inhibition, primary screen, cell-based, HepG2, luciferase luminescence, HepG2 viability (AID 624349; in the data active means parasite load remaining mostly below about 12%, no sharp cut-off; inactive means mostly above about 10%;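 further: 100% = mean of DMSO negative control wells on the same plate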); settings: P. berghei liver stage in HepG2, luciferase luminescence, concentration not given here; parasite load remaining: stronger effect = lower value; viability: measured here: HepG2 viability without parasites
# [20] = stronger effect = lower value, cell number ratio, induced over uninduced
# [21] = measured here: relative caspase fold change +Dox/-Dox
# [22] = measured here: total cells with miR-34 induction, stronger effect = lower value
# [23] = measured here: total cells without miR-34 induction
# [24] = MELAS cybrid survival, CellTiter-Glo 48 h, stronger effect = higher value
# [25] = Rieske KO mouse fibroblast survival, CellTiter-Glo 72 h
# [26] = measured here: combination with BGB IC40, at 0.05 µM
# [27] = measured here: with BGB IC20 combination, at 0.5 µM
# [28] = measured here: with cisplatin IC20 combination, at 0.5 µM
# [29] = measured here: combination with cisplatin, at 0.5 µM
# [30] = measured here: combination with cisplatin, at 5 µM
smiles,measurement,setting,value
O=c1[nH]c(=O)n(C2CC(O)C(CO)O2)cc1I (stereo not drawn),fold change,[1]; [20],0.851 (inactive)
same,fold change,[1]; [21],0.749
same,cell count,[1]; [22],6980
same,cell count,[1]; [23],8200
same,z-score,[2]; [24],-0.224 (inactive)
same,z-score,[2]; [25],-0.483
same,inhibition,"[3]; at 0.5 µM, stronger effect = higher value",4.71% (inactive)
same,inhibition,"[3]; measured here: combination with BGB IC20, at 0.005 µM",8.42%
same,inhibition,"[3]; measured here: combination with BGB IC40, at 0.005 µM",-21.4%
same,inhibition,[3]; [26],12.9%
same,inhibition,"[3]; measured here: combination with cisplatin, at 0.5 µM, stronger effect = higher value",-5.31%
same,inhibition,"[3]; measured here: combination with cisplatin, at 5 µM, stronger effect = higher value",2.43%
same,inhibition,"[4]; BGB combo, at 5 µM",9.54%
same,inhibition,[4]; at 0.5 µM,-18.4% (inactive)
same,inhibition,"[4]; cisplatin combo, at 5 µM",3.9%
same,inhibition,[4]; [27],-28.5%
same,inhibition,[4]; [28],-14%
same,inhibition,"[4]; single agent, at 5 µM",24%
same,inhibition,"[5]; BGB IC20 combo, at 0.005 µM",-15.6%
same,inhibition,"[5]; BGB IC40 combo, at 0.005 µM",-20.9%
same,inhibition,"[5]; BGB IC40 combo, at 0.05 µM",-13.7%
same,inhibition,[5]; at 0.5 µM,-8.85% (inactive)
same,inhibition,"[5]; cisplatin combo, at 0.05 µM",-13.7%
same,inhibition,"[5]; cisplatin combo, at 0.5 µM",-12.8%
same,inhibition,"[5]; cisplatin combo, at 5 µM",-9.03%
same,inhibition,"[5]; measured here: 5 uM single agent, at 5 µM",4.46%
same,inhibition,[6]; at 0.5 µM,-47.8% (inactive)
same,inhibition,[6]; [26],-9.63%
same,inhibition,[6]; [29],-105%
same,inhibition,[6]; [30],-24%
same,inhibition,[7]; at 0.5 µM,-28.2% (inactive)
same,inhibition,"[7]; measured here: with BGB IC20, at 0.5 µM",-26.8%
same,inhibition,"[7]; measured here: with BGB IC20, at 5 µM",-4.26%
same,inhibition,"[7]; measured here: with cisplatin IC20, at 0.5 µM",-39.9%
same,inhibition,"[7]; measured here: with cisplatin IC20, at 5 µM",-31.8%
same,inhibition,"[7]; single agent, at 5 µM",-17.4%
same,inhibition,[8]; at 0.5 µM,-42.2% (inactive)
same,inhibition,"[8]; measured here: combination with BGB at IC20, at 0.5 µM",-45.9%
same,inhibition,"[8]; measured here: combination with cisplatin at IC20, at 0.5 µM",-41.5%
same,inhibition,[9]; at 0.5 µM,-7.04% (inactive)
same,inhibition,"[9]; measured here: combo with BGB at IC20, at 0.5 µM",-3.12%
same,inhibition,"[9]; measured here: combo with cisplatin at IC20, at 0.5 µM",-7.71%
same,inhibition,[10]; at 0.5 µM,-5.21% (inactive)
same,inhibition,"[10]; measured here: inhibition with BGB combination, at 0.05 µM",-13.3%
same,inhibition,"[10]; measured here: inhibition with cisplatin combination, at 0.05 µM",-14.8%
same,inhibition,[11]; at 0.5 µM,-2.58% (inactive)
same,inhibition,[11]; [29],4.62%
same,inhibition,[11]; [30],-3.61%
same,inhibition,[12]; at 0.5 µM,-9.35% (inactive)
same,inhibition,"[12]; measured here: BGB combination, at 0.5 µM",-10.8%
same,inhibition,"[12]; measured here: BGB combination, at 5 µM",-16.9%
same,inhibition,"[12]; measured here: cisplatin combination, at 0.5 µM",-22.4%
same,inhibition,"[12]; measured here: cisplatin combination, at 5 µM",-10.7%
same,inhibition,"[13]; BGB combination, concentration series, at 5 µM",0.385%
same,inhibition,[13]; at 0.5 µM,-5.4% (inactive)
same,inhibition,"[13]; cisplatin combination, concentration series, at 5 µM",-6.29%
same,inhibition,[14]; at 0.5 µM,-11.4% (inactive)
same,inhibition,"[14]; measured here: combo with BGB IC20, at 0.5 µM",-7.44%
same,inhibition,"[14]; measured here: combo with cisplatin IC20, at 0.5 µM",-19.9%
same,inhibition,[15]; at 0.5 µM,-4.3% (inactive)
same,inhibition,"[15]; cisplatin combination, at 0.5 µM",-7.3%
same,inhibition,"[15]; cisplatin combination, at 5 µM",-44.5%
same,inhibition,"[15]; measured here: BGB IC40 combination 0.05 uM, at 0.05 µM",12.9%
same,inhibition,"[15]; single agent, at 5 µM",-7.11%
same,inhibition,[16]; at 0.5 µM,-5.93% (inactive)
same,inhibition,"[16]; cisplatin combo, at 5 µM",-28.2%
same,inhibition,"[16]; measured here: BGB IC40 combination, at 0.05 µM",-1.89%
same,inhibition,[16]; [29],-10.4%
same,inhibition,"[16]; single agent, at 5 µM",-39.8%
same,inhibition,[17]; at 0.5 µM,-56.2% (inactive)
same,inhibition,[17]; [27],-15.6%
same,inhibition,[17]; [28],-76.5%
same,inhibition,"[17]; single agent, at 0.05 µM",10.9%
same,inhibition,"[17]; single agent, at 5 µM",6.02%
CC1CS(=O)(=O)CCN1N=Cc1ccc([N+](=O)[O-])o1 (stereo not drawn),survival,[18],3.75 (inactive)
same,parasite load remaining,[19],67.6% (inactive)
same,viability,[19],75.5%
same,fold change,[1]; [20],0.925 (inactive)
same,fold change,[1]; [21],0.621
same,cell count,[1]; [22],8950
same,cell count,[1]; [23],9680
same,z-score,[2]; [24],-0.298 (inactive)
same,z-score,[2]; [25],-0.374
